GoLoco inh red = inhibitors of human Gai1-RGS12 GoLoco interaction (red fluorophore). Gai1:RGS12 GoLoco peptide FP, rhodamine, 10 min. hit rate 0.44% among 230,000. Potency, µM (titrated, usually from 61.6 µM), for inactives: at the top dose activity, negative = inhibition, usual class: inhibitors. P63096. AID 880; active = well fitted inhibition curve with a large enough effect, not every such curve was filed as active; inactive = no such curve, though single readings can be large or run the other way; note: nearly all actives have a fitted effect of over 30% in size
TexasRed fluor = alters Texas Red total fluorescence, flagging assay interference. hit rate 0.29% among 280,000. Potency, µM (titrated, usually from 106 µM), without a hit: at the highest dose fluorescence change, negative = quenching. AID 1479. TRb/SRC2 Texas Red total fluorescence interference; active = well fitted curve in either direction with a large enough effect; inconclusive = small, poorly fitted or top-dose-only effect
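Flags fluorescent or light-absorbing compounds by total fluorescence, S + 2P, at 555 nm excitation and 632 nm emission. Mixture: 20 nM Texas Red SRC2 peptide, 0.6 uM human TRb LBD, 1 uM T3, 5% DMSO; compound exposure 5 h at ambient temperature.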
Tau fibril FP = blocks human tau fibril formation measured by polarization; P10636; AID 1468; K18 P301L tau heparin fibrillization, Alexa594 FP, 6 h; Potency, µM (highest dose often 57.7 µM), for inactives: at the top dose activity, negative = inhibition, most hits filed as inhibitors; hit rate 0.39% among 280,000; note: nearly all actives have a fitted effect of over 55% in size
Target sequence (P10636 561-689 P618L limits assumed): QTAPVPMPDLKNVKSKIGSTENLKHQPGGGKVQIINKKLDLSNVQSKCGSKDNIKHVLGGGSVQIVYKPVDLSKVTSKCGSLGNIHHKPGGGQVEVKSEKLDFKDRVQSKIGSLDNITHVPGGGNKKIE
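FP of Alexa 594-tau after heparin (20 uM) induction. Substrate: human K18 P301L, 15 uM unlabeled, 0.24 uM labeled. Buffer 100 mM sodium acetate pH 7. 6 hr, 37 C.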
TRb-SRC2 inh = disrupts binding of human TR beta to SRC2; P10828; TRbeta-SRC2 peptide binding, fluorescence polarization; receptor liganded with 1 µM T3; Potency, µM (top dose mostly 106 µM), without a hit: at the highest dose activity change, negative = inhibition, actives largely listed as inhibitors; hit rate 0.065% among 280,000;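 note: plate controls were bound peptide for no effect and peptide without receptor for full effect; nearly all actives have a fitted effect of over 50% in size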
Target sequence (P10828 whole entry, looked up): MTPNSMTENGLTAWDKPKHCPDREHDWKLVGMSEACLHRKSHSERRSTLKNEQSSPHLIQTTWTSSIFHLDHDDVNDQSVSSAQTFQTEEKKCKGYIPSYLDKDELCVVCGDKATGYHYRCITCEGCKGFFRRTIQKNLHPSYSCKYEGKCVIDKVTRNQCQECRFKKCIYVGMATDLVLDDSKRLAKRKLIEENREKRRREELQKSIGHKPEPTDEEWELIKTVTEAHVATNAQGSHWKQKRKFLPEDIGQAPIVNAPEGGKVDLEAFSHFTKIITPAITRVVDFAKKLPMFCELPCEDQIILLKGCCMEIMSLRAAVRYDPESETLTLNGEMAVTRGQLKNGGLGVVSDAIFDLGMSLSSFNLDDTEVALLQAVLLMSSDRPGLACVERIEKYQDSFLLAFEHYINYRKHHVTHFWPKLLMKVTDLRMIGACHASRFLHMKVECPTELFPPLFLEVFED
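Compounds were added to 0.6 uM TRb ligand-binding domain and 20 nM Texas Red-labeled SRC2 peptide in Tris buffer containing 1 uM T3, incubated 5 hr at ambient temperature, then read by fluorescence polarization.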
Tau fibril ThT = tau fibrillization inhibition (ThT binding). Potency, µM (titrated, usually from 57.4 µM), for the others: at the top dose activity, negative = inhibition, hits mostly inhibitors. P10636. AID 1460. recombinant tau K18 P301L, heparin-induced fibrillization, ThT fluorescence. hit rate 2.1% among 270,000; note: nearly all actives have a fitted effect of over 55% in size
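Using a mix of unlabeled (15 uM) and Alexa 594-labeled (0.24 uM) tau K18 P301L, heparin-triggered fibrillization over 6 hr at 37 C was scored by ThT fluorescence.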
Tau fluor counter = counter-screen for tau fibril formation inhibitors; tau K18 P301L (four-repeat tau fragment) Alexa594 fluorescence, heparin fibrillization; Potency, µM (top dose mostly 57.7 µM), for the others: at the top dose activity change, negative = decrease; hit rate 0.93% among 280,000; note: nearly all actives have a fitted effect of over 55% in size
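Human K18 P301L tau (15 uM unlabeled plus 0.24 uM Alexa 594-labeled, final) in 100 mM sodium acetate pH 7 was mixed with compound and 20 uM heparin and incubated 6 hr at 37 C.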
The depositor's hits bear a star; [ ] = remark or other dose. An excerpt weighted towards active compounds, which were near 3.1% of everything screened. Unless noted, calls come from the whole dose curve; as a rule, active = well fitted curve in the direction sought with a large enough effect; inconclusive = small, poorly fitted or top-dose-only effect, or another doubt; inactive = no such curve, though single readings can be large; an effect the other way counts as inactive or inconclusive. Unless noted, % is set by controls: 0 for no effect and ±100 for the full control effect; potency is the fitted concentration of half-maximal effect.

For Cc1cc(O)c(C(C)C)cc1N=Cc1ccccc1O the results were GoLoco inh red 2.5%[14.2 µM], TexasRed fluor -24.6%, Tau fibril FP 8.91µM*, TRb-SRC2 inh inconclusive, Tau fibril ThT 3.55µM* and Tau fluor counter inconclusive.
`Cc1ccc(C)c2[nH]c(=O)c(C(c3nnnn3CCc3ccccc3)N3CCOCC3)cc12` (stereo not drawn) gave GoLoco inh red 2.0%, TexasRed fluor 1.0%, Tau fibril FP -5.8%, TRb-SRC2 inh 1.3%, Tau fibril ThT -5.4% and Tau fluor counter -7.9%.
Screening CN(C)c1ccc(N/C=C/C(=O)c2ccc(F)cc2)cc1 returned GoLoco inh red 1.4%, TexasRed fluor 2.7%, Tau fibril FP -13.4%, TRb-SRC2 inh -27.6%, Tau fibril ThT 2µM* and Tau fluor counter inconclusive.
For O=C1OC2(c3cc(I)c(O)c(I)c3Oc3c2cc(I)c(O)c3I)c2c(Cl)c(Cl)c(Cl)c(Cl)c21 the results were TexasRed fluor 7.08µM*[fluorescent] and TRb-SRC2 inh 25.1µM*.
Nc1nc(Nc2ccc(Cl)cc2)nc(NCc2ccco2)c1[N+](=O)[O-] was read as GoLoco inh red 4.1%, TexasRed fluor -5.1%, Tau fibril FP 15.8µM*, TRb-SRC2 inh -1.3%, Tau fibril ThT inconclusive and Tau fluor counter inconclusive.
For Cc1cc2ccccc2n1CCNC(=O)c1ccc(Br)o1 the results were GoLoco inh red 22.4µM*, TexasRed fluor 13.3%, Tau fibril FP -15.3%, TRb-SRC2 inh -1.8%, Tau fibril ThT inconclusive and Tau fluor counter -13.0%.
For COc1cc(C(=O)NCCSc2c(C)[nH]c3ccccc23)cc(OC)c1OC the results were TexasRed fluor -3.7%, Tau fibril FP -3.3%, TRb-SRC2 inh -0.9%, Tau fibril ThT inconclusive and Tau fluor counter 25.1µM*[quencher].
`CCOc1ccc(-c2n[nH]c(C(=O)NN)c2C)cc1` gave GoLoco inh red 5.3%, TexasRed fluor -1.5%, Tau fibril FP -5.4%, TRb-SRC2 inh -5.9%, Tau fibril ThT inconclusive and Tau fluor counter 2.0%.
`Cn1cc(/C=C2\SC(=S)N(NC(=O)c3cccc(Cl)c3)C2=O)c2ccccc21` gave GoLoco inh red -41.8%, TexasRed fluor 4.0%, Tau fibril FP -5.6%, TRb-SRC2 inh -4.1%, Tau fibril ThT inconclusive and Tau fluor counter -17.4%.
Screening Cc1cc(C)n(CC(O)Cn2cnc3c2c(=O)n(C)c(=O)n3C)n1 (stereo not drawn) returned GoLoco inh red -12.6%, TexasRed fluor -2.2%, Tau fibril FP 2.8%, TRb-SRC2 inh -13.6%, Tau fibril ThT 8.7% and Tau fluor counter 7.3%.
CCCOc1ccc(C(=O)Nc2cccc(-c3nc4ccccc4[nH]3)c2)cc1 was read as TexasRed fluor 0.8%, Tau fibril FP 25.1µM*, TRb-SRC2 inh 10.1%, Tau fibril ThT inconclusive and Tau fluor counter 10µM*[quencher].
For CCN1/C(=C2/OC(=S)N(C)C2=O)Sc2ccccc21 the results were GoLoco inh red -0.9%, TexasRed fluor -2.3%, Tau fibril FP 5.2%, TRb-SRC2 inh 2.3%, Tau fibril ThT -10.0% and Tau fluor counter -4.3%.
Screening CN1C(=O)/C(=C/c2cc(N=Nc3ccccc3)ccc2O)SC1=S returned GoLoco inh red 207.8%, TexasRed fluor 9.1%, Tau fibril FP inconclusive, TRb-SRC2 inh 0.6%, Tau fibril ThT 4.47µM* and Tau fluor counter 6.31µM*[quencher].
For Cc1cc(C)c(NC(=O)C2CCN(C(=O)N3CC(C)Oc4ccc(Cl)cc43)CC2)c(C)c1 (stereo not drawn) the results were TexasRed fluor -16.8%, Tau fibril FP 0.6%, TRb-SRC2 inh -2.6%, Tau fibril ThT -16.8% and Tau fluor counter -3.9%.
Cc1ccc(N=Nc2c(C)[nH][nH]c2=O)c(C)c1 was read as GoLoco inh red 12.2%, TexasRed fluor -1.1%, Tau fibril FP -5.7%, TRb-SRC2 inh 4.3%, Tau fibril ThT 8.91µM* and Tau fluor counter -23.2%.
Screening O=C(c1cccnc1Nc1ccccc1F)N1CCOCC1 returned GoLoco inh red 7.2%, TexasRed fluor -1.6%, Tau fibril FP 6.4%, TRb-SRC2 inh 3.0%, Tau fibril ThT -6.6% and Tau fluor counter 3.1%.
Screening COc1ccccc1Cn1c(=S)[nH]c2cc(C(=O)NCc3cccnc3)ccc2c1=O returned GoLoco inh red -3.0%, TexasRed fluor -0.5%, Tau fibril FP inconclusive, TRb-SRC2 inh -3.0%, Tau fibril ThT -8.8% and Tau fluor counter inconclusive.
Cc1cc(C)cc(N=C2NC(=O)/C(=C/c3cccs3)S2)c1 was read as GoLoco inh red 1.78µM*, TexasRed fluor -7.4%, Tau fibril FP inconclusive, TRb-SRC2 inh 0.2%, Tau fibril ThT inconclusive and Tau fluor counter inconclusive.
`CCOc1ccc(N=Nc2c(N)[nH][nH]c2=O)cc1` gave GoLoco inh red -17.6%, TexasRed fluor 0.3%, Tau fibril FP 11.8%, TRb-SRC2 inh -3.5%, Tau fibril ThT 8.5% and Tau fluor counter 10.5%.
